Records with an inconclusive call do not appear. Calls of active or inactive are those of the source. Rule for the calls, unless noted: active = hit-call score of the fitted dose curve at least 0.9, where 1 is the maximum; inconclusive = response in the unintended direction; inactive = score below 0.9.

A word on the AC50: it is the concentration at which the activity in the assay is half-maximal.

Chain of human Retinoic Acid Receptor beta (RARb), RARB (gene 5915) (P10826 whole entry, looked up): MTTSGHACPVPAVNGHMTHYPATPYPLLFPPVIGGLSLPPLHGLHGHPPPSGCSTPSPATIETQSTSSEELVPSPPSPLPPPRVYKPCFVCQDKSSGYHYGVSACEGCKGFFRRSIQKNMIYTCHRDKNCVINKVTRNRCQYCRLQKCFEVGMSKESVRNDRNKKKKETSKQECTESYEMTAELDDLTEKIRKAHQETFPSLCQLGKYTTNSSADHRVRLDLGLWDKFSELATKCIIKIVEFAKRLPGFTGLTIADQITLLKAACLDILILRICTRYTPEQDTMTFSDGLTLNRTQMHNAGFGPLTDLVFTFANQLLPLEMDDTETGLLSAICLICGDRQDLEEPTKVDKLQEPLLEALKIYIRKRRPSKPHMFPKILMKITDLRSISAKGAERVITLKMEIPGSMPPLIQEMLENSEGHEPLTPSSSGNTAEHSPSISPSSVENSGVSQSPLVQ

Read-out in the first assay: Intercellular Adhesion Molecule 1 (ICAM1), ICAM1 (gene 3383)
The assay can be described thus: BSK_3C_ICAM1: BioMAP Diversity Plus: 3C Assay for Intercellular Adhesion Molecule 1 (ICAM1) Biomarker Activity (AID 2283003; active = hit-call score of the fitted dose curve at least 0.9, where 1 is the maximum; inactive = score below 0.9). The conditions noted are these: primary human endothelial cells (HUVEC); actives raise or lower the signal. A digest of the protocol:
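Using DMSO as baseline, bidirectional curve fitting was applied to ICAM-1 ELISA signals from HUVEC in the 3C system, measured 24 h after compound addition.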
`ClC1=C(Cl)[C@]2(Cl)[C@H]3[C@H]([C@H]4C=C[C@H]3C4)[C@@]1(Cl)C2(Cl)Cl`: the result was inactive.
The same measure, in the same setting: next, `CCOP(=S)(OCC)Oc1ccc(S(C)=O)cc1` (stereo unspecified): “inactive”; `ClC1(Cl)C2(Cl)C3(Cl)C4(Cl)C(Cl)(Cl)C5(Cl)C3(Cl)C1(Cl)C5(Cl)C24Cl` (stereo unspecified): “inactive”.
Same read-out and setting: in the case of `Nc1cccc2ccccc12` it was “inactive”.
Take `ClC(Cl)=C(Cl)C(Cl)=C(Cl)Cl`: the AC50 was 34 µM (active).
Turning to `O=S(=O)(c1ccc(Cl)cc1)c1ccc(Cl)cc1`, the result was inactive.
On the same count and under the same terms, in the case of `CC1(C)Cc2cccc(O)c2O1` it was “inactive”; in that of `NC(=S)Nc1ccccc1`, “inactive”.
Still for that read-out and setting: next, `COP(=S)(OC)Oc1ccc(Sc2ccc(OP(=S)(OC)OC)cc2)cc1`: “inactive”; `ClCC(Cl)CCl`: “inactive”.

Another assay concerns the target human Retinoic Acid Receptor beta (RARb), RARB (gene 5915) (UniProt P10826). The assay is described as follows: ATG_RARb_TRANS: Attagene TRANS-FACTORIAL HepG2 Assay for human Retinoic Acid Receptor beta (AID 2283004).
Details: not given
A digest of the protocol:
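HepG2 cells transiently transfected with multiplexed GAL4-UAS reporter units expressing chimeric NR–Gal4 fusions; 24 h compound exposure. Reporter mRNA quantified by RT-PCR, 6-FAM labelling, HpaI digestion and capillary electrophoresis; gain-of-signal fitted against DMSO baseline.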
Consider `C[C@]12CC[C@H](O)CC1=CC[C@@H]1[C@@H]2CC[C@]2(C)C(=O)CC[C@@H]12`, for which the compound was classed as inactive.
Turning to `C=C(C)C#N`, the outcome was inactive.
As for `COc1cccc(C=O)c1`, the compound was classed as inactive.
On the same count and under the same terms, in the case of `O=C(O)Cc1ccccc1` it was “inactive”; in that of `CCOP(=S)(OCC)Oc1ccc(S(C)=O)cc1` (stereo unspecified), “inactive”.
The same measure, in the same setting: next, `O=C(Cc1ccccc1)c1ccccc1`: “inactive”; `NC(=S)Nc1ccccc1`: “inactive”; `C1CCC(NC2CCCCC2)CC1`: “inactive”.
Still for that read-out and setting: in the case of `ClCC(Cl)CCl` it was “inactive”; in that of `CC(=O)C=C(C)C`, “inactive”.
Regarding `CCOP(OCC)OCC`, the outcome was inactive.

(Values after PubChem BioAssay (EPA / NIEHS).)
